Assay results from PubChem BioAssay.
Active and inactive are the calls of the source.

Experiments:
[1] = A549 cell viability effects, profiling panel, calcein-AM fluorescence, 48 h, basal (AID 1162); conditions: higher = more signal
[2] = adipocyte viability effects, profiling panel, cell-based, 3T3-L1 adipocytes, calcein-AM fluorescence, 48 h, basal (AID 1163); conditions: 3T3-L1 adipocytes viability, higher = more signal
[3] = HepG2 cell viability effects, profiling panel, calcein-AM fluorescence, 48 h, basal (AID 1164); conditions: higher = more signal
[4] = MM1S cell viability effects, profiling panel, calcein-AM fluorescence, 48 h, basal (AID 1165); conditions: higher = more signal;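 note: viability of MM1S multiple myeloma cells under basal unstimulated conditions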
[5] = basal RPMI8226 viability, no added stimulus, profiling panel, cell-based, calcein-AM fluorescence, 48 h, PK04 Diversity Set (AID 1166); conditions: RPMI8226 myeloma viability, higher = more signal;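 note: cells grown under basal conditions without added stimulus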
[6] = basal HepG2 mitochondrial membrane potential changes, profiling panel, cell-based, JC-1 fluorescence, 24 h, 100 nL compound (AID 1167); conditions: higher = more signal
[7] = basal 3T3-L1 adipocyte mitochondrial potential changes, profiling panel, cell-based, JC-1 fluorescence, 3T3-L1 adipocytes, 24 h, 100 nL compound (AID 1168); conditions: JC-1 mitochondrial fluorescence, higher = more signal, called active from +8 up or from −8 down
[8] = basal RPMI8226 mitochondrial membrane potential changes, profiling panel, cell-based, JC-1 fluorescence, 24 h, 100 nL compound (AID 1169); conditions: RPMI8226 myeloma, JC-1 mitochondrial potential fluorescence, higher = more signal
[9] = basal MM1S mitochondrial membrane potential changes, profiling panel, cell-based, JC-1 fluorescence, 24 h, 100 nL compound (AID 1170); conditions: higher = more signal
[10] = A549 lung cancer cell viability effects, profiling panel, resazurin fluorescence, 24 h, PK04 Diversity Set (AID 1171); conditions: higher = more signal, called active from +8 up or from −8 down
Note: test concentration not given here.

Structure (SMILES)	z-score [1]	z-score [2]	z-score [3]	z-score [4]	z-score [5]	z-score [6]	z-score [7]	z-score [8]	z-score [9]	z-score [10]
COC(=O)[C@@]1(Cc2ccccc2)[C@H]2c3cc(C(=O)N(C)C)n(CCO)c3C[C@H]2CN1C(=O)c1ccccc1	-1.33	0.18	-0.28	-0.0531	-1.99	-0.92	-2.92 (inactive)	0.127	-0.787	-0.723 (inactive)
COc1cc(C(O)C2C=CC3C(=O)N(c4ccccc4)C(=O)C3N2Nc2ccccc2)cc(OC)c1OC (stereo not given)	-0.591	-1.66	-0.342	0.294	-0.0482	-2.43	-1.22 (inactive)	-0.953	-0.116	-0.427 (inactive)
O=C1C=C(c2ccccc2)C(=O)C2=C1CC([C@H]1Oc3ccccc3S(=O)(=O)N3CCC[C@@H]13)=CC2	-0.653	-0.17	-1.05	-3.2	-3.99	-3.49	-2.49 (inactive)	-1.16	-2.67	-0.0039 (inactive)
COC(=O)[C@@]1(Cc2ccc(OC)cc2)[C@H]2c3cc(C(=O)N4CCCC4)n(CCn4cc([N+](=O)[O-])nc4C)c3C[C@H]2CN1C(=O)c1ccccc1	-1.13	0.936	0.0032	-0.0622	-2.16	2.13	-1.03 (inactive)	0.564	-0.693	-0.612 (inactive)
CC(C)NC(=O)[C@@H]1c2ccccc2C(=O)N(Cc2ccc(OC(F)(F)F)cc2)[C@H]1c1ccc(CO)cc1	0.531	1.34	-0.315	1.09	-1.85	2.18	-1.32 (inactive)	0.24	-0.498	0.0746 (inactive)
CCCC=C(CCC)[C@@H](NC(=O)c1ccc(C(F)(F)F)cc1)c1ccc(C(F)(F)F)cc1	-1.88	-0.0493	-0.751	-1.53	-3.65	4.85	0.216 (inactive)	-0.235	-0.678	0.949 (inactive)
CCCCC(O)C1C=CC2C(=O)N(c3ccccc3)C(=O)C2N1Nc1ccc([N+](=O)[O-])cc1 (stereo not given)	0.286	-0.229	0.0784	-0.72	-0.438	-0.573	-1.08 (inactive)	-0.147	-0.745	0.113 (inactive)
O=C1O[C@@H](c2ccccc2)[C@@H](c2ccccc2)N2[C@@H](c3ccc(OCCO)cc3)[C@]3(C(=O)Nc4ccc(C#CC5(O)CCCCCC5)cc43)[C@@H](C(=O)Nc3nc4ccccc4s3)[C@H]12	0.324	1.33	0.667	-1.64	-1.79	-3.13	-0.456 (inactive)	-0.805	-0.344	0.524 (inactive)
CN(C)CCCNC(=O)[C@@]1(Cc2ccccc2I)c2ccccc2C(=O)N(C2CCCCC2)[C@H]1c1ccc(CO)cc1	-4.29	-0.546	-5.11	-3.78	-4.34	-2.13	2.14 (inactive)	-1.01	-2.49	-6.91 (inactive)
CCCC=C(CCC)[C@@H](NC(=O)OCC(C)C)c1ccc(C(=O)OC)cc1	0.732	-0.196	0.0516	0.753	0.528	-0.345	-1.53 (inactive)	-0.0219	-1.32	0.293 (inactive)
O=C1O[C@@H](c2ccccc2)[C@@H](c2ccccc2)N2[C@@H](c3ccc(OCCO)cc3)[C@]3(C(=O)Nc4ccc(C#CC5(O)CCCCCC5)cc43)[C@@H](C(=O)O)[C@H]12	0.942	0.297	1.36	0.213	0.342	-0.969	-0.448 (inactive)	-0.169	0.0439	1.12 (inactive)
CCCCCCc1nc(-c2ccc(-c3ccc(Cl)c(Cl)c3)o2)cc2c1[Si](C(C)C)(C(C)C)OC2	-0.567	1.84	-0.0442	-3	-4.4	-1.24	0.771 (inactive)	-0.934	-1.23	1.19 (inactive)
CC1CC/C=C\[C@H]2OC34C=CCN(CCN5CCOCC5)C(=O)[C@H]3N(CCCO)C(=O)[C@@H]4C2C(=O)O1 (stereo not given in full)	-0.451	0.483	-0.723	1.22	0.42	-0.734	-0.711 (inactive)	0.741	0.649	-0.467 (inactive)
C=CCOC(=O)[C@H]1[C@@H]2C(=O)O[C@@H](c3ccccc3)[C@@H](c3ccccc3)N2[C@@H](c2ccc(OCCOC(=O)[C@H]3C[C@H]4C(=O)N[C@@H](CC(C)C)C(=O)N4[C@H]3c3ccc(O)cc3)cc2)[C@]12C(=O)Nc1ccccc12	0.0118	-0.382	0.414	0.178	0.34	-1.78	1.05 (inactive)	-0.485	-1.19	1.96 (inactive)
COC(=O)C1=CC(CCCO)=CC(c2cccs2)N(Cc2cc3c(cc2Br)OCO3)C=C1C(=O)OC (stereo not given)	0.236	0.425	0.897	-1.26	-0.188	0.725	-0.253 (inactive)	-0.131	0.398	-0.0673 (inactive)
Cc1ccc(S[C@]2(C(=O)NCCCN(C)C)CC(=O)N(Cc3ccccc3C(F)(F)F)[C@@H]2c2ccc(CO)cc2I)cc1	0.476	0.449	-0.297	-2.72	-1.87	-0.817	-0.395 (inactive)	-0.302	-1.35	0.537 (inactive)
C=CCN1C(=O)[C@]2(O[C@H](CCn3cc([C@H](O)c4ccccc4)nn3)[C@@H]([Si](C)(C)c3ccc(OC)cc3)[C@@H]2C)c2cc(NC(=O)c3ccc(OC)cc3)ccc21	0.268	0.37	-1.87	-2.74	-4.38	3.48	0.517 (inactive)	-1.17	-1.39	-2.43 (inactive)
CCCCCCc1nc(Cc2cc(OC)c(OC)c(OC)c2)cc2c1[Si](C(C)C)(C(C)C)O[C@H]2c1ccccc1	-0.106	-0.267	-0.492	-1.09	-3.49	1.03	-0.462 (inactive)	-0.566	-0.116	2.45 (inactive)
CC(C)NC(=O)[C@@]1(C)c2ccccc2C(=O)N(Cc2ccccc2)[C@H]1c1ccc(CO)cc1	0.389	0.714	1.41	0.579	0.38	2.88	1.49 (inactive)	-0.197	1.02	-0.268 (inactive)
O=C1C2C=CC(C(O)c3cccs3)N(Nc3ccc([N+](=O)[O-])cc3)C2C(=O)N1c1ccccc1 (stereo not given)	-0.792	-1.01	1.43	-0.752	-0.85	-0.841	-0.728 (inactive)	0.569	-1.46	0.644 (inactive)
O=C(NCc1ccccc1)[C@@H]1c2ccccc2C(=O)N(Cc2cc(C(F)(F)F)cc(C(F)(F)F)c2)[C@H]1c1ccc(CO)cc1	-0.108	1.79	-0.139	0.635	-0.487	1.45	0.125 (inactive)	-0.586	-1.15	-0.281 (inactive)
CCOC(=O)C[C@H]1[C@H](OC(=O)c2ccccc2-c2ccccc2)[C@@H](NC(=O)C2CCCCC2)c2cc(OCCCO)ccc2N1C(=O)c1ccc2ccccc2n1	0.448	-0.87	0.581	-0.742	-1.3	-0.28	1.19 (inactive)	-0.21	-0.621	-0.417 (inactive)
O=C(NCCN1CCOCC1)[C@@H]1c2ccccc2C(=O)N(Cc2ccc(OC(F)(F)F)cc2)[C@H]1c1ccc(CO)cc1	3.01	1.04	0.113	0.0559	-0.231	2.31	0.229 (inactive)	1.04	0.745	0.614 (inactive)
COC(=O)[C@@]1(Cc2ccc(F)cc2)[C@H]2c3cc(C(=O)N4CCCC4)n(CCc4ccccn4)c3C[C@H]2CN1C(=O)c1ccccc1	0.19	-0.0629	0.278	-0.118	-0.431	1.98	-0.962 (inactive)	-0.815	-0.515	0.182 (inactive)
C=C(CCCC)/C(=C/C[C@@H](OC(C)=O)c1ccc(CO)o1)c1cnc2ccccc2c1	0.159	1.04	-0.042	-1.56	-1.52	-0.462	-0.583 (inactive)	-0.133	-1.12	-1.29 (inactive)
COCCOC(=O)N1C(=O)[C@@]2(c3cc(C#Cc4ccc(OC)cc4)ccc31)[C@H](c1ccc(OCCO)cc1)N1[C@H](c3ccccc3)[C@H](c3ccccc3)OC(=O)[C@H]1[C@@H]2C(=O)NC[C@H](O)c1ccccc1	0.0843	-0.129	-0.294	-0.291	-1.48	-0.305	1.67 (inactive)	-0.68	-1.52	-0.377 (inactive)
NC(=O)NCC#Cc1ccc2c(c1)[C@]1(C(=O)N2)[C@H](c2ccc(OCCO)cc2)N2[C@H](c3ccccc3)[C@H](c3ccccc3)OC(=O)[C@H]2[C@@H]1C(=O)O	-0.295	1.09	-0.21	-1.9	0.111	-1.9	-0.469 (inactive)	-0.278	-1.08	0.253 (inactive)
CC(C)C[C@@H]1NC(=O)[C@@]23C(=O)N[C@@H](Cc4ccccc4)C2[C@H](C)[C@@]2(C)O[C@H]2C3/C=C/C/C=C\CNC(=O)CNC1=O (stereo not given in full)	0.201	0.97	-0.47	-0.288	-0.174	-0.572	-0.159 (inactive)	0.149	0.694	-0.624 (inactive)
COc1ccccc1CN1C(=O)c2ccccc2[C@](Cc2ccccc2I)(C(=O)NCC(C)C)[C@@H]1c1ccc(CO)cc1	1.26	0.297	2.05	-0.746	-0.458	1.41	-0.808 (inactive)	-0.38	-0.257	0.41 (inactive)
CC(C)(C)N1CC=CC23O[C@@H]4/C=C\CCCOC(=O)C4[C@H]2C(=O)N(CCCO)[C@@H]3C1=O (stereo not given in full)	-0.377	1.1	0.0723	-0.112	-0.0698	-0.794	0.822 (inactive)	0.233	0.229	0.114 (inactive)
